Assay results as given in the supplement of paper PMC10849652.
Targets with a hit are over-represented here; the source holds about 7,900 in all. About 0.6% of all pairs of compound and target were hits.

Assays:
Assay in all cases: log2 fold change, soluble protein after heating vs DMSO (PISA); higher = thermal stabilisation; K562 cells, 10 uM, 30 min; active = over 0.2 and 3.5 SD of the protein, either way, in both replicates (recomputed)
saracatinib = compound: CN1CCN(CCOc2cc(OC3CCOCC3)c3c(Nc4c(Cl)ccc5c4OCO5)ncnc3c2)CC1 [saracatinib]
In short: (§1)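 K562 cells at 2×10^6 cells/mL were treated with 10 μM compound for 30 min. Aliquots were heated for 3 min across 48°C-58°C, pooled, and extracted in PBS with 0.5% NP-40 at 4°C; soluble protein was the supernatant after 21,000xg for 90 min. Soluble protein was quantified by TMTpro 16plex LC-MS/MS with channel sums equalised, and reported as log2 fold change in thermal stability against DMSO controls, with values from duplicates.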

sotrastaurin = compound: CN1CCN(c2nc(C3=C(c4c[nH]c5ccccc45)C(=O)NC3=O)c3ccccc3n2)CC1 [sotrastaurin]
In short: as §1

alvocidib = compound: CN1CC[C@H](c2c(O)cc(O)c3c(=O)cc(-c4ccccc4Cl)oc23)[C@H](O)C1 [alvocidib]
In short: as §1

Tubastatin A = compound: CN1CCc2c(c3ccccc3n2Cc2ccc(C(=O)NO)cc2)C1 [Tubastatin A]
In short: as §1

[1] = compound: CNC(=O)C1=CC=CC=C1NC2=NC(=NC=C2Cl)NC3=C(C=C(C=C3)N4CCOCC4)OC
In short: as §1

defactinib = compound: CNC(=O)c1ccc(Nc2ncc(C(F)(F)F)c(NCc3nccnc3N(C)S(C)(=O)=O)n2)cc1 [defactinib]
In short: as §1

rucaparib = compound: CNCc1ccc(-c2[nH]c3cc(F)cc4c3c2CCNC4=O)cc1 [rucaparib]
In short: as §1

[2] = compound: CNc1nc(-c2ccc3c(N)n[nH]c3c2)cc(N2C[C@@H](C(=O)NC3CCCCC3)CC[C@H]2C)n1
In short: as §1

encorafenib = compound: COC(=O)N[C@@H](C)CNc1nccc(-c2cn(C(C)C)nc2-c2cc(Cl)cc(NS(C)(=O)=O)c2F)n1 [encorafenib]
In short: as §1

[3] = compound: COC(=O)[C@H](CCSC)NC(=O)C1=C(C=C(C=C1)NC[C@H](CS)N)C2=CC=CC=C2
In short: as §1

[4] = compound: COC1=CC=C(C=C1)CN2C=CC3=C2C=C(C=C3)C(=O)NO
In short: as §1

filanesib = compound: CON(C)C(=O)N1N=C(c2cc(F)ccc2F)S[C@@]1(CCCN)c1ccccc1 [filanesib]
In short: as §1

zotarolimus = compound: CO[C@H]1C[C@@H]2CC[C@@H](C)[C@@](O)(O2)C(=O)C(=O)N2CCCC[C@H]2C(=O)O[C@H]([C@H](C)C[C@@H]2CC[C@H](n3cnnn3)[C@H](OC)C2)CC(=O)[C@H](C)/C=C(\C)[C@@H](O)[C@@H](OC)C(=O)[C@H](C)C[C@H](C)/C=C/C=C/C=C/1C [zotarolimus]
In short: as §1

idasanutlin = compound: COc1cc(C(=O)O)ccc1NC(=O)[C@@H]1N[C@@H](CC(C)(C)C)[C@](C#N)(c2ccc(Cl)cc2F)[C@H]1c1cccc(Cl)c1F [idasanutlin]
In short: as §1

alisertib = compound: COc1cc(Nc2ncc3c(n2)-c2ccc(Cl)cc2C(c2c(F)cccc2OC)=NC3)ccc1C(=O)O [alisertib]
In short: as §1

[5] = compound: COc1cc2nc(-c3cc(F)ccc3O)nc(N[C@@H]3CNC[C@H]3C(C)(C)O)c2cc1OC
In short: as §1

gefitinib = compound: COc1cc2ncnc(Nc3ccc(F)c(Cl)c3)c2cc1OCCCN1CCOCC1 [gefitinib]
In short: as §1

[6] = compound: COc1cccc2cc(-c3nc([C@H]4CC[C@H](C(=O)O)CC4)n4ncnc(N)c34)[nH]c12
In short: as §1

lapatinib = compound: CS(=O)(=O)CCNCc1ccc(-c2ccc3ncnc(Nc4ccc(OCc5cccc(F)c5)c(Cl)c4)c3c2)o1 [lapatinib]
In short: as §1

pictilisib = compound: CS(=O)(=O)N1CCN(Cc2cc3nc(-c4cccc5[nH]ncc45)nc(N4CCOCC4)c3s2)CC1 [pictilisib]
In short: as §1

Measured: log2 fold change

STARD3NL (UniProt O95772)
Sequence of UniProt O95772 (O95772 whole entry, looked up): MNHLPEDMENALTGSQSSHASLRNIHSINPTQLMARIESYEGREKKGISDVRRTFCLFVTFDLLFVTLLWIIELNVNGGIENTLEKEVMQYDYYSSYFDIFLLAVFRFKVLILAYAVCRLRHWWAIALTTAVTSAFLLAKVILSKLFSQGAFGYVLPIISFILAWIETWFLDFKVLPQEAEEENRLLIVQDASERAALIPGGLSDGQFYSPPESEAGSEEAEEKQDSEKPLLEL
inactive: saracatinib 0.103 | sotrastaurin -0.004 | alvocidib -0.01 | Tubastatin A -0.05 | [1] 0.013 | defactinib -0.007 | rucaparib -0.164 | [2] -0.052 | encorafenib 0.068 | [3] -0.046 | [4] -0.005 | filanesib -0.082 | zotarolimus -0.054 | idasanutlin -0.19 | alisertib -0.056 | [5] 0.095 | gefitinib 0.048 | [6] 0.075 | lapatinib -0.048 | pictilisib 0.024

SULT1A1 (UniProt P50225)
Sequence of UniProt P50225 (P50225 whole entry, looked up): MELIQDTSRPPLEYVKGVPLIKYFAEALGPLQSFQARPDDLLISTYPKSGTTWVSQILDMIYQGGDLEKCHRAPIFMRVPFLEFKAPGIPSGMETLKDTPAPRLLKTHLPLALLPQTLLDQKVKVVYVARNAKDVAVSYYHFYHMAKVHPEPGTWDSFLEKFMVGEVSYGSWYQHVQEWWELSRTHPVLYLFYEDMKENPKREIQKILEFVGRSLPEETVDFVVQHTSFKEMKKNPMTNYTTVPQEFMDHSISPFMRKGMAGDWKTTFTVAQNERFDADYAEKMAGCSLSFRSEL
inactive: saracatinib 0.052 | sotrastaurin -0.03 | alvocidib -0.061 | Tubastatin A -0.004 | [1] 0.105 | defactinib -0.214 | rucaparib -0.048 | [2] 0.05 | encorafenib 0.084 | [3] -0.125 | [4] 0.161 | filanesib 0.034 | zotarolimus 0.042 | idasanutlin -0.02 | alisertib 0.056 | [5] 0.046 | gefitinib 0.062 | [6] -0.03 | lapatinib 0.026 | pictilisib 0.138

TMBIM6 isoform 2 (UniProt P55061)
Sequence of UniProt P55061 (P55061 whole entry, looked up): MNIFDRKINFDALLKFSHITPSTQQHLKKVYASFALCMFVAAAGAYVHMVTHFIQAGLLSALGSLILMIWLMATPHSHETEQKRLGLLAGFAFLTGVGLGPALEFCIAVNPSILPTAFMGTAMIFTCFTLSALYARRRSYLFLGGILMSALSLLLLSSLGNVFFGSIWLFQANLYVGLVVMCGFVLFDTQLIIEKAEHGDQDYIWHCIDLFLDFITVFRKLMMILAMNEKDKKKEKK
active: idasanutlin -0.51 | [5] -0.535
inactive: saracatinib 0.08 | sotrastaurin -0.029 | alvocidib -0.027 | Tubastatin A 0.062 | [1] -0.004 | defactinib -0.007 | rucaparib -0.065 | [2] -0.006 | encorafenib -0.005 | [3] 0.039 | [4] -0.007 | filanesib -0.233 | zotarolimus -0.099 | alisertib -0.27 | gefitinib -0.087 | [6] -0.165 | lapatinib -0.196

SPECC1 (UniProt Q5M775)
Sequence of UniProt Q5M775 (Q5M775 whole entry, looked up): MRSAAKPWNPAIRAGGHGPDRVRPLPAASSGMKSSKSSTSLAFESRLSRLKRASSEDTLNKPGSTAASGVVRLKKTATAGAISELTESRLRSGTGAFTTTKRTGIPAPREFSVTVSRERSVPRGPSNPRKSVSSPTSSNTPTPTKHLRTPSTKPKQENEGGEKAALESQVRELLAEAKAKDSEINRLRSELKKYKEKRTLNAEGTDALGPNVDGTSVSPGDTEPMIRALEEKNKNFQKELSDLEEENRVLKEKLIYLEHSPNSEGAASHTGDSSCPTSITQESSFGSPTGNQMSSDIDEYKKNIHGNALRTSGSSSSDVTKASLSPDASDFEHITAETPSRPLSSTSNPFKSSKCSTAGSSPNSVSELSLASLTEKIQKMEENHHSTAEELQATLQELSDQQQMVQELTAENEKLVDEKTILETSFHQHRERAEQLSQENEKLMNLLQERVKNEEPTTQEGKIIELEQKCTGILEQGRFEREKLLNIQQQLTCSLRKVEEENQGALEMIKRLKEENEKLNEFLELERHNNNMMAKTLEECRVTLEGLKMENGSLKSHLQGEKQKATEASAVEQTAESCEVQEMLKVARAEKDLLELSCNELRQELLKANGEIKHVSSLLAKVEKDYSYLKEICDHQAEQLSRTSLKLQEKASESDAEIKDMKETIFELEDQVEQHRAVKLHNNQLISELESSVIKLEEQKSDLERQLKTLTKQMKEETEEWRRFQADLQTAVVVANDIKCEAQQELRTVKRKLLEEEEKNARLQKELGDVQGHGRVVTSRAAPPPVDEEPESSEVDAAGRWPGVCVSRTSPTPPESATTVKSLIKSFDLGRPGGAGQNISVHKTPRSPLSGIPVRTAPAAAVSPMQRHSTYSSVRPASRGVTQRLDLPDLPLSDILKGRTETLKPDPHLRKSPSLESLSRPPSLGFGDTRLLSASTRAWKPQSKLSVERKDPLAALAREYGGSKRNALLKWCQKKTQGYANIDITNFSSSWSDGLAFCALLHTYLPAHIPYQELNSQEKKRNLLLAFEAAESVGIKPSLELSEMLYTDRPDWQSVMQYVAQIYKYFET
active: [4] -0.357 | [6] 0.309
inactive: saracatinib -0.171 | sotrastaurin 0.093 | alvocidib 0.06 | Tubastatin A -0.024 | [1] -0.069 | defactinib 0 | rucaparib 0.091 | [2] -0.104 | encorafenib -0.015 | [3] -0.062 | filanesib 0.064 | zotarolimus 0.038 | idasanutlin -0.111 | alisertib -0.019 | [5] -0.014 | gefitinib 0.028 | lapatinib -0.006 | pictilisib 0.08

TBC1D23 (UniProt Q9NUY8)
Sequence of UniProt Q9NUY8 (Q9NUY8 whole entry, looked up): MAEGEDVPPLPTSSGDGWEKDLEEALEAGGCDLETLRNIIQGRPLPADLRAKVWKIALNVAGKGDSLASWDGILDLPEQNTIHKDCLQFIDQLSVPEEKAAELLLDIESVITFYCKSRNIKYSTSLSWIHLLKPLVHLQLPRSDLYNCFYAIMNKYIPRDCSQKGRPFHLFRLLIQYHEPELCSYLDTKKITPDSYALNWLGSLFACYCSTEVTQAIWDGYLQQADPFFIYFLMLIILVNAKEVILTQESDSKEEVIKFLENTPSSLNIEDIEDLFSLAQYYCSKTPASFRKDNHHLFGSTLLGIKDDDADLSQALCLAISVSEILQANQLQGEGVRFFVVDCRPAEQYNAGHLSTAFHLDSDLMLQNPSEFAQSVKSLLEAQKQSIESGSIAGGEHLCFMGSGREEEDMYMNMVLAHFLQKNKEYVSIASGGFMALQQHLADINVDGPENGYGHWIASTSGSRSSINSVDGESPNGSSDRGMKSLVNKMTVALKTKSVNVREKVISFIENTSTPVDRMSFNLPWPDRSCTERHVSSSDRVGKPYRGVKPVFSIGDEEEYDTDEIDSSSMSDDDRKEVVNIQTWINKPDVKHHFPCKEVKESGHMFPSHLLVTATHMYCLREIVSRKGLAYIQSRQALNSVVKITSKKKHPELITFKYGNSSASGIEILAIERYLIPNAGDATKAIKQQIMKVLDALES
inactive: saracatinib -0.023 | sotrastaurin -0.073 | alvocidib -0.053 | Tubastatin A 0.043 | [1] -0.027 | defactinib -0.109 | rucaparib -0.038 | [2] -0.074 | encorafenib 0.079 | [3] -0.047 | [4] 0.07 | filanesib -0.184 | zotarolimus -0.002 | idasanutlin 0.068 | alisertib 0.023 | [5] -0.19 | gefitinib -0.058 | [6] 0.021 | lapatinib -0.053 | pictilisib -0.067

STAT5B (UniProt P51692)
Sequence of UniProt P51692 (P51692 whole entry, looked up): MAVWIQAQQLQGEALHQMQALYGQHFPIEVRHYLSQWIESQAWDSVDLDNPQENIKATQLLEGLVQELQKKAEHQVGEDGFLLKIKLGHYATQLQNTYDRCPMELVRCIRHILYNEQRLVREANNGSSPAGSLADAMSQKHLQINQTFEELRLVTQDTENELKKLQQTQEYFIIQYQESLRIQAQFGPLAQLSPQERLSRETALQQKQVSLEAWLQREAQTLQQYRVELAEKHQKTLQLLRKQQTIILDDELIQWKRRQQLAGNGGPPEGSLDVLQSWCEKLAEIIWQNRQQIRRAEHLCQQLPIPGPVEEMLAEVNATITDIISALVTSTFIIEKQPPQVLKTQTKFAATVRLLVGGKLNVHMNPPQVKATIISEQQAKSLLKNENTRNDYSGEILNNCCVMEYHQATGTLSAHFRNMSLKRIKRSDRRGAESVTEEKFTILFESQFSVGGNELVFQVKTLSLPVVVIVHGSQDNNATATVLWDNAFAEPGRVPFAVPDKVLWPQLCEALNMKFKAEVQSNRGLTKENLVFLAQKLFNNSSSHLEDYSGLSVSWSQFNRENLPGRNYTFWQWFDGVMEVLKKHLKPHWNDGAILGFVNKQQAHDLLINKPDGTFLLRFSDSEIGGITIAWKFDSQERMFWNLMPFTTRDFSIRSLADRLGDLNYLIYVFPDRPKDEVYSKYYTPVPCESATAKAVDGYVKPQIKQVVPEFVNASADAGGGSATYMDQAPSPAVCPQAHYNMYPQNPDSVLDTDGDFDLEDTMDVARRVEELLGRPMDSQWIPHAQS
inactive: saracatinib -0.231 | sotrastaurin -0.083 | alvocidib -0.023 | Tubastatin A 0.045 | [1] -0.053 | defactinib -0.33 | rucaparib 0.105 | [2] 0.138 | encorafenib 0.073 | [3] -0.052 | [4] 0.13 | filanesib -0.036 | zotarolimus 0.112 | idasanutlin 0.086 | alisertib -0.038 | [5] -0.115 | gefitinib 0.046 | [6] -0.094 | lapatinib 0.029 | pictilisib -0.148

TIMM29 (UniProt Q9BSF4)
Sequence of UniProt Q9BSF4 (Q9BSF4 whole entry, looked up): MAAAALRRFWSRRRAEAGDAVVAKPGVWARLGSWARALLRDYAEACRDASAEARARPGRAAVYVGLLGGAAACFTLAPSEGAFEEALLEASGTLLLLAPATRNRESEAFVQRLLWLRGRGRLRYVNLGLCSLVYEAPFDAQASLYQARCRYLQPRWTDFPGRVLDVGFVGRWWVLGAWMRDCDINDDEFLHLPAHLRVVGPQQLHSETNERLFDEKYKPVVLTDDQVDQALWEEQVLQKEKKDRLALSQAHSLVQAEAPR
inactive: saracatinib 0.054 | sotrastaurin 0.051 | alvocidib -0.068 | Tubastatin A 0.003 | [1] -0.03 | defactinib 0.1 | rucaparib -0.008 | [2] 0.002 | encorafenib -0.098 | [3] 0.13 | [4] -0.141 | filanesib 0.041 | zotarolimus -0.058 | idasanutlin -0.096 | alisertib 0.01 | [5] 0.021 | gefitinib 0.039 | [6] 0.073 | lapatinib 0.014 | pictilisib 0.051

TLK1 (UniProt Q9UKI8)
Sequence of UniProt Q9UKI8 (Q9UKI8 whole entry, looked up): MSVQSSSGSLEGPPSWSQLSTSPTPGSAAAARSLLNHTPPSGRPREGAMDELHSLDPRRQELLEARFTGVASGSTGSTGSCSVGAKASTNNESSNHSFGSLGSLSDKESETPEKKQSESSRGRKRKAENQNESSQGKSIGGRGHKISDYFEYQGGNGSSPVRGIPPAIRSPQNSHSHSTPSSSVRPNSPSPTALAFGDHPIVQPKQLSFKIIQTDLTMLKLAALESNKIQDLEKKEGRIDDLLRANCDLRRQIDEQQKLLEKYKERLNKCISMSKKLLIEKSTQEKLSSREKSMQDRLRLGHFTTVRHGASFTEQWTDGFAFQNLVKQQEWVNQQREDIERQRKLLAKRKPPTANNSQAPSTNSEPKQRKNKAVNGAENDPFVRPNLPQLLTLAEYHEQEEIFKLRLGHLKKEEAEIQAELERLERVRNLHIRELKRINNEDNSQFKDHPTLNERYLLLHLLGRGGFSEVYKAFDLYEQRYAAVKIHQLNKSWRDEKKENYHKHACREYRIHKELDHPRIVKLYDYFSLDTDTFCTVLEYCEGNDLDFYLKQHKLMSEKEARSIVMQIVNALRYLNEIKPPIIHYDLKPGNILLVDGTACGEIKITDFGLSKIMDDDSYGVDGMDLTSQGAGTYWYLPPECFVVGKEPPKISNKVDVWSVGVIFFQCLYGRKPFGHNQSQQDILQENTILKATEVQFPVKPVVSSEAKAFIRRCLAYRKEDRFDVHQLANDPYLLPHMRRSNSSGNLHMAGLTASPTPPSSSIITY
inactive: saracatinib 0.022 | sotrastaurin -0.011 | alvocidib -0.022 | Tubastatin A 0.036 | [1] -0.064 | defactinib -0.013 | rucaparib -0.029 | [2] -0.002 | encorafenib 0.022 | [3] -0.033 | [4] -0.011 | filanesib -0.021 | zotarolimus 0.019 | idasanutlin -0.009 | alisertib -0.023 | [5] -0.029 | gefitinib 0.006 | [6] 0.064 | lapatinib -0.018 | pictilisib -0.04
